# Among all 69,000 compounds or so, about 1,000 (1.4%) showed an effect of 50% or more. This is one part of a sample in which strong results are shown more often than they occur.
# System: Leishmania donovani
# Assay: Leishmania intramacrophage assay
# Type: functional, organism-based
# Design: scale not given: in the data most compounds retested in dose-response had high values
smiles,measurement,setting,value
COCc1nn(C(C)C)c2c1CCN(Cc1nccs1)C2.O=C(O)C(F)(F)F,Percent Effect,"30.3 µM, […]",-18.46%
CCn1cc(-c2c(C)c(C3CCOC(C)(C)C3)nc(N)c2C#N)cn1 (stereo not drawn),Percent Effect,"30.3 µM, […]",20.42%
Cc1c(C2CCOC(C)(C)C2)nc(N)c(C#N)c1-c1ccc(O)cc1 (stereo not drawn),Percent Effect,"30.3 µM, […]",-5.002%
CCCc1c(C2CCOC(C)(C)C2)nc(N)c(C#N)c1-c1cnn(C)c1 (stereo not drawn),Percent Effect,"30.3 µM, […]",65.78%
CC(C)Oc1ccc(CN2CCC(c3n[nH]c4ncccc34)CC2)cc1,Percent Effect,"30.3 µM, […]",1.844%
Cc1ccccc1N1CCN(c2cc(N(C)C)ncn2)C(C)C1 (stereo not drawn),Percent Effect,"30.3 µM, […]",15.61%
Cc1ccc(N2CCN(c3ccccc3C)CC2C)nn1 (stereo not drawn),Percent Effect,"30.3 µM, […]",9.128%
Cc1ccccc1N1CCN(c2ccncn2)C(C)C1 (stereo not drawn),Percent Effect,"30.3 µM, […]",61.35%
Cc1nn(C)c(C)c1CN(C)c1nc(C2CCCC2)nc2c1cnn2C,Percent Effect,"30.3 µM, […]",17.71%
CN1CCC(c2n[nH]c3ncccc23)C1.O=CO (stereo not drawn),Percent Effect,"30.3 µM, […]",16.17%
CCc1cnc(CN(C(C)=O)C2CCN(CC(=O)N3CCCC3)C2)o1 (stereo not drawn),Percent Effect,30 µM,28.38%
Cc1cc(NCCN)nc2ccccc12.O=[N+]([O-])O,Percent Effect,"30.3 µM, […]",54.09%
Cc1cc(NCCS(C)(=O)=O)nc2ccccc12,Percent Effect,"30.3 µM, […]",25.68%
Cc1cc(NCCCNS(C)(=O)=O)nc2ccccc12,Percent Effect,"30.3 µM, […]",-8.515%
CC(C)c1nc(CN(C)C(=O)c2cn3ccsc3n2)cs1,Percent Effect,"30.3 µM, […]",-3.628%
CC(=O)Nc1nc(CS(=O)(=O)CCCc2ccccc2)cs1,Percent Effect,"30.3 µM, […]",22.96%
CCC(C)CS(=O)(=O)NCCc1csc(N2CCCC2)n1 (stereo not drawn),Percent Effect,"30.3 µM, […]",43.99%
CC(C)(C)CCS(=O)(=O)NCCc1csc(N2CCCC2)n1,Percent Effect,"30.3 µM, […]",30.66%
CCCC(C)CS(=O)(=O)NCCc1csc(N2CCCC2)n1 (stereo not drawn),Percent Effect,"30.3 µM, […]",65.07%
OC(CNc1nc(C2CCCC2)nc2c1CCNCC2)C(F)(F)F (stereo not drawn),Percent Effect,"30.3 µM, […]",100.7%
CCc1nc(N)sc1C(=O)N1CCCC(CCc2ccccc2C)C1 (stereo not drawn),Percent Effect,"30 µM, 30.03 µM",59.23%
Cc1[nH]c2ccccc2c1CCNc1ncnc2c1CCNCC2,Percent Effect,"30.3 µM, […]",16.03%
Cc1cc(C)n(CC2CCCN2CC(=O)N(C)Cc2ccco2)n1 (stereo not drawn),Percent Effect,"30.3 µM, […]",34.8%
COc1cccc(N2CCC(N3CCOC(C(F)(F)F)C3)CC2)c1 (stereo not drawn),Percent Effect,"30.3 µM, […]",13.73%
Cn1cc(-c2cc(-c3cnn(C)c3)n(CC(=O)NC3CC3)n2)cn1,Percent Effect,"30.3 µM, […]",-1.984%
CN1CCN([C@@H]2CN(C(=O)CCOc3ccccc3)C[C@H]2O)CC1,Percent Effect,"30.3 µM, […]",23.88%
CCc1nc(NC2CC(=O)N(CC3CCCCC3)C2)ncc1C (stereo not drawn),Percent Effect,"30.3 µM, […]",15.64%
COc1ccc(CN2C[C@@H](CN(C)CCO)[C@@H](CO)C2)cc1Cl,Percent Effect,"30.3 µM, […]",33.72%
CCCc1noc(C2CCN(S(=O)(=O)c3cccs3)CC2)n1,Percent Effect,"30.3 µM, […]",12.47%
COc1c(C2CCCN2C(=O)c2c[nH]c3ncccc23)c(C)nn1C (stereo not drawn),Percent Effect,"30 µM, 30.03 µM",-19.02%
CC(C)Cc1cc(C(=O)NCCn2nc3ccccn3c2=O)[nH]n1,Percent Effect,"30.3 µM, […]",7.621%
Cc1[nH]c2ccc(Cl)cc2c1CCNc1ncnc2c1CCNC2,Percent Effect,"30.3 µM, […]",54.3%
COc1ncccc1C(=O)N1CCC2(CC1)CC(OC)CO2.O=C(O)C(F)(F)F (stereo not drawn),Percent Effect,"30.3 µM, […]",56.73%
Cc1ccc2c(ccn2CCC(=O)NC[C@@H]2CCCN3CCCC[C@H]23)c1,Percent Effect,"30 µM, 30.03 µM",28.72%
CCNC(=O)[C@@H]1C[C@H](N)CN1Cc1ccc(Sc2ccc(C)cc2)o1,Percent Effect,"30.3 µM, […]",-2.33%
CN(C)C(=O)CC1CC2(CCN(CC3CC3)CC2)Oc2ccccc21.O=C(O)C(F)(F)F (stereo not drawn),Percent Effect,"30.3 µM, […]",9.368%
Cc1ccccc1C(CNc1ncnc2c1CCNC2)N(C)C (stereo not drawn),Percent Effect,"30.3 µM, […]",-14.27%
O=C(c1cocn1)N1CCC[C@]2(C[C@@H](OCC3CC3)CO2)C1,Percent Effect,"30.3 µM, […]",14.29%
O=C([C@@H]1CCCO1)N1CCOCC2(CCN(Cc3cccnc3)C2)C1 (stereo partly drawn),Percent Effect,"30.3 µM, […]",28.44%
CN(Cc1ccsc1)C(=O)c1nc(N2CCCC2)ncc1Cl,Percent Effect,"30.3 µM, […]",20.2%
CCC(N)C(=O)N1CCC(OCc2ccc(Cl)c(Cl)c2)CC1.Cl (stereo not drawn),Percent Effect,"30.3 µM, […]",81.5%
COc1ncc(-c2cc(-c3ccn(C)c3)nc(N)c2C#N)cn1,Percent Effect,"30.3 µM, […]",4.864%
Cc1noc([C@H]2C[C@@H]3CCN(C(=O)C4CCOCC4)C[C@H]3O2)n1,Percent Effect,"30 µM, 30.03 µM",-8.466%
Cc1cccc(-n2cnnc2CCCN2CCOCC2)c1,Percent Effect,"30.3 µM, […]",22.56%
O=C(CCOCc1ccccc1)NS(=O)(=O)N1CCOc2ccccc21,Percent Effect,"30.3 µM, […]",54.49%
CCOCCC(=O)N(C)CC1Cc2ccccc2CN1C (stereo not drawn),Percent Effect,"30.3 µM, […]",29.01%
Cc1ncn(CCNC(=O)Nc2ccc(F)c(Cl)c2)c(=O)c1C,Percent Effect,"30.3 µM, […]",0.8424%
CCC(Nc1nc(C)nc2onc(C)c12)c1nc(C)c(C)s1 (stereo not drawn),Percent Effect,"30.3 µM, […]",15.33%
O=C(Cc1nc(-c2ccncc2)n[nH]1)N1CCOCC1,Percent Effect,"30.3 µM, […]",-34.22%
COCCN1CC[C@@H]2OC[C@H](C(=O)N(C)Cc3ccccn3)C[C@@H]2C1,Percent Effect,"30.3 µM, […]",34.37%
COC1COC2(CCN(C(=O)c3cocn3)CC2)C1 (stereo not drawn),Percent Effect,"30.3 µM, […]",-1.503%
CN1CC(=O)N(c2ccccc2)CC12CCN(C(=O)c1cnccn1)C2.O=C(O)C(F)(F)F (stereo not drawn),Percent Effect,"30.3 µM, […]",4.293%
Cc1ccc(CN2CCCC23CCN(S(=O)(=O)c2ccccc2)C3)o1 (stereo not drawn),Percent Effect,"30 µM, 30.03 µM",49.3%
